Measured values published in PubChem BioAssay (NCATS).
Unmarked numbers belong to inactive results. Records with an inconclusive call do not appear. A call without a number means that no potency is given here. Calls of active or inactive are those of the source. Unless noted, calls follow the shape of the dose curve; as a rule, active = well fitted curve in the direction sought with a large enough effect; inconclusive = small, poorly fitted or top-dose-only effect, or another doubt; inactive = no such curve, though single readings can be large; an effect the other way counts as inactive or inconclusive.

Legend:
[1] = target: Rap guanine nucleotide exchange factor 3 (Homo sapiens) (UniProt O95398); assay: Confirmatory qHTS for agonist of cAMP-regulated guanine nucleotide exchange factor 3 (EPAC1) (AID 1645881);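 also: EPAC1 catalysed release of BODIPY-GDP from Rap1B seen as fluorescence loss; nearly all actives have a fitted effect of over 75% in size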
[2] = target: Rap guanine nucleotide exchange factor 4 (Homo sapiens) (UniProt Q8WZA2); assay: Confirmatory qHTS for antagonist of cAMP-regulated guanine nucleotide exchange factor 4 (EPAC2) (AID 1645885); also: nearly all actives have a fitted effect of over 25% in size
[3] = target: Rap guanine nucleotide exchange factor 3 (Homo sapiens) (UniProt O95398); assay: Counterscreen qHTS for antagonist of cAMP-regulated guanine nucleotide exchange factor 3 (EPAC1) (AID 1645888);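 also: fluorescence loss as bound BODIPY-GDP is released from Rap1B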
Outline: (§1)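 Rap1B-BODIPY-GDP 250 nM + GDP 50 uM; cpds 7-pt, final 9.74 nM–152 uM (activator mode) or from 7.32 nM upwards (inhibitor mode); RT; FI 480/540 nm at 5 and 30 min, then ± cAMP, reread.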

[4] = target: Rap guanine nucleotide exchange factor 3 (Homo sapiens) (UniProt O95398); assay: Counterscreen qHTS for agonist of cAMP-regulated guanine nucleotide exchange factor 3 (EPAC1) (AID 1645889); also: nearly all actives have a fitted effect of over 40% in size
Outline: as §1

[5] = target: Endonuclease 4 (Escherichia coli (strain K12)) (UniProt P0A6C1); assay: Counterscreen for APE1 Inhibitors: qHTS Validation Assay for Inhibitors of Endonuclease IV (AID 1708)
Outline: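 Enzymatic AP-site incision assay using a double-stranded THF substrate labelled with TAMRA and BHQ-2; released fluorescence signals activity. Enzyme 2 nM, substrate 50 nM, 15 min compound preincubation.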

[6] = qHTS for differential inhibitors of proliferation of Plasmodium falciparum line 7G8 (AID 1815);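 also: potency is read from the fitted curve at half-maximal effect; parasite growth measured after three days of incubation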
[7] = qHTS for differential inhibitors of proliferation of Plasmodium falciparum line GB4 (AID 1816); conditions: Potency: Plasmodium falciparum GB4 proliferation inhibition;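 also: potency is read from the fitted curve at half-maximal effect; parasite growth measured after 72 h incubation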
[8] = qHTS for differential inhibitors of proliferation of Plasmodium falciparum line 3D7 (AID 1876); also: potency is read from the fitted curve at half-maximal effect
[9] = qHTS for differential inhibitors of proliferation of Plasmodium falciparum line D10 (AID 1877);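 also: potency is read from the fitted curve at half-maximal effect; parasites grown with compound for 72 h before DNA staining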
[10] = qHTS for differential inhibitors of proliferation of Plasmodium falciparum line Dd2 (AID 1882); conditions: Potency: Plasmodium falciparum Dd2 proliferation inhibition; also: potency is read from the fitted curve at half-maximal effect; nearly all actives have a fitted effect of over 65% in size
Outline: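 SYBR Green I DNA fluorescence read-out, ex 485/em 535 nm. Signals were normalized to 0.29 uM artemisinin and DMSO wells, then corrected using vehicle-only plates flanking each stack. Parasite growth ran 72 h in erythrocytes before lysis.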

[11] = qHTS for differential inhibitors of proliferation of Plasmodium falciparum line W2 (AID 1883); conditions: Potency: Plasmodium falciparum W2 proliferation inhibition;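 also: potency is read from the fitted curve at half-maximal effect; parasites grown with compound for 72 h before lysis and staining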
[12] = qHTS for differential inhibitors of proliferation of Plasmodium falciparum line HB3 (AID 1886); conditions: Potency: Plasmodium falciparum HB3 proliferation inhibition;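 also: potency is read from the fitted curve at half-maximal effect; parasites grown with compound for 72 h before SYBR Green readout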
[13] = target: ATP-dependent DNA helicase Q1 (Homo sapiens) (UniProt P46063); assay: qHTS Validation Assay for Inhibitors of RecQ-Like Dna Helicase 1 (RECQ1) (AID 2353)
Outline: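 50 nM RECQ1T1 preincubated 15 min with compound in Tris pH 8.0 buffer with MgCl2, DTT, Tween-20 and 2.5 ug/ml poly(dI-dC); started with 200 nM TAMRA/BHQ-2 forked duplex and 2 mM ATP. Unwinding read as fluorescence (525/598 nm), two reads 2 h apart.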

[14] = Validation screen for inhibitors of Lassa infection (AID 463096; calls by dose curve; also: potency is read from the fitted curve at half-maximal effect)
[15] = Validation screen for small molecules that induce DNA re-replication in MCF 10A normal breast cells (AID 463097); also: potency is read from the fitted curve at half-maximal effect; nearly all actives have a fitted effect of over 60% in size
Outline: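 Following 48 hr compound incubation (37 C, 5% CO2), MCF 10A cells receive Hoechst for 40 min at 37 C. Nuclei are then scanned (excitation 405 nm, emission 500-530 nm) for total fluorescence intensity.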

[16] = Quantitative high throughput screen for delayed death inhibitors of the malarial parasite plastid, 96 hour incubation (AID 488745); also: potency is read from the fitted curve at half-maximal effect; nearly all actives have a fitted effect of over 70% in size
Outline: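 P. falciparum carrying an integrated firefly luciferase reporter, grown in erythrocytes (2% hematocrit, 0.1% parasitemia final) in RPMI 1640/0.5% Albumax, was exposed to compound for 96 h (two generations) at 37 C, 5% CO2. Luminescence decrease indicated growth inhibition.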

[17] = Quantitative high throughput screen for delayed death inhibitors of the malarial parasite plastid, 48 hour incubation (AID 488752); also: potency is read from the fitted curve at half-maximal effect; nearly all actives have a fitted effect of over 65% in size
Outline: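 Erythrocytes infected with P. falciparum carrying an integrated firefly luciferase reporter (2% hematocrit, 0.1% parasitemia final) were exposed to compounds in RPMI 1640/0.5% Albumax for 48 h at 37 C, 5% CO2. Growth inhibition was scored as reduced luminescence.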

[18] = target: M-phase phosphoprotein 8 (Homo sapiens) (UniProt Q99549); assay: qHTS Validation Assay for Inhibitors for MPP8 Chromodomain Interactions with Methylated Histone Tails (AID 488949);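 also: 50 nM MPP8 with 50 nM peptide preformed then compounds added for 30 min; AlphaScreen signal from MPP8 chromodomain bound to biotinylated H3K9me3 peptide; top concentration of the series differs between compounds; nearly all actives have a fitted effect of over 55% in size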
Outline: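 Chemiluminescent proximity assay: histidine-tag capture via nickel acceptor beads, biotin peptide via streptavidin donor beads. Protein and peptide each at 50 nM, pH 7.4, with 30 min incubations at room temperature for complex formation, compound exposure and bead binding.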

[19] = target: Thyrotropin-releasing hormone receptor (Homo sapiens) (UniProt P34981); assay: qHTS for Small Molecule Agonists and Allosteric Enhancers of Human TRH Receptor: Validation Screen for Agonists (AID 493127;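 active = calcium activation more than 3 SD above the typical response in the agonist read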;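 also: intracellular calcium rise by fluo-8 fluorescence before TRH EC20 addition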); conditions: TRH receptor agonist cell assay; at 2 µM; active compounds read high
Outline: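 TRHR-expressing cells were plated overnight in serum-containing medium, then loaded with fluo-8 calcium dye at room temperature for 30 min–1.5 h. After a 10 s baseline, compound was pin-transferred and calcium fluorescence (ex 480/em 530) read kinetically for agonist response.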

[20] = target: Galactokinase (Homo sapiens) (UniProt P51570); assay: qHTS Validation Assay for Inhibitors of Human Galactokinase (GALK) (AID 493189)
Outline: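 Enzyme activity is inferred from ATP consumption: human GALK phosphorylates galactose (100 uM) using 35 uM ATP for 1 h at room temperature, and luciferase-based Kinase-Glo Plus reports unconsumed ATP.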

[21] = Validation screen for small molecules that induce DNA re-replication in SW480 colon adenocarcinoma cells (AID 504364)
Outline: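 SW480 cells seeded at 250 per well were exposed to compound or DMSO for 48 hr at 37 C, 5% CO2, then stained with Hoechst for 40 min. DNA content per nucleus was imaged (405 nm ex, 500-530 nm em).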

[22] = target: Tyrosyl-DNA phosphodiesterase 1 (Homo sapiens) (UniProt Q9NUW8); assay: Confirmation Assay for Inhibitors of Tyrosyl-DNA Phosphodiesterase (TDP1) (AID 489007); conditions: recombinant human TDP1 enzymatic activity, dose-response; also: potency is read from the fitted curve at half-maximal effect; nearly all actives have a fitted effect of over 40% in size
Outline: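 Recombinant E. coli-expressed Tdp1 (1 nM final) was preincubated with compounds 15 min at room temperature, then reacted 5 min with 15 nM 5'-biotin/3'-phosphotyrosine-FITC DNA substrate; cleavage read as loss of AlphaScreen signal (10 ug/ml beads, 10 min).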

[23] = target: Lysosomal acid glucosylceramidase (Homo sapiens) (UniProt P04062); assay: Glucocerebrosidase-p2 (AID 348; in the data active = potency below about 10 µM; also: potency is read from the fitted curve at half-maximal effect); conditions: purified GBA, blue fluorogenic substrate, 40 min
Outline: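 Compounds titrated from 0.6 nM upwards against 0.2 nM enzyme in pH 5.9 citric acid/KH2PO4, taurocholate, tween-20; blue fluorogenic substrate 80 uM, 40 min room temperature, stopped and read Ex 365/Em 440 for AC50.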

[24] = AP1 Signaling Pathway (AID 357; active = well fitted curve in either direction with a large enough effect, not every such curve was filed as active;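 also: ME-180 reporter cells stimulated with EGF at its EC50 level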)
Outline: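 A ratiometric CCF4 readout (405 nm excitation; 460 and 530 nm emission) quantified AP-1-driven beta-lactamase in ME-180 cells after 5 h with compound and EC50 EGF; AC50 values were derived for activators and inhibitors.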

[25] = target: Cytochrome P450 1A2 (Homo sapiens) (UniProt P05177); assay: p450-cyp1a2 (AID 410; calls by dose curve; also: potency is read from the fitted curve at half-maximal effect)
Outline: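 Human CYP1A2 (20nM) demethylated Luciferin-ME at its Km (100uM) in 100mM KPO4. After 10 min compound preincubation, NADPH regeneration ran the reaction 60 min at room temperature. Luciferin was read by luminescence, normalized to 57 uM furafylline.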

[26] = Stat Signaling Pathway (AID 446; active = well fitted curve in either direction with a large enough effect, not every such curve was filed as active;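 also: ME-180 cervical cancer cells given 40 pM IL-6 alongside compound; SIE-controlled beta-lactamase reporter measured as 460/530 nm FRET emission ratio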)
Outline: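 IL-6/STAT signaling read in ME-180 cells via an SIE beta-lactamase reporter. Stimulus was 40 pM IL-6 (its AC50) for 5 hrs, so both activation and inhibition register.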

[27] = target: Glucocorticoid receptor (Homo sapiens) (UniProt P04150); assay: GR-GFP Redistribution (AID 450;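 active = compounds whose dose series gives a full or clear partial fitted curve of increased nuclear translocation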; also: potency is read from the fitted curve at half-maximal effect); conditions: U2OS GR-GFP nuclear translocation, laser cytometry, 2 h
[28] = target: Glucocorticoid receptor (Homo sapiens) (UniProt P04150); assay: GR-EFC Redistribution (AID 451; calls by dose curve; also: potency is read from the fitted curve at half-maximal effect); conditions: CHO-K1 GR-EFC translocation, beta-gal luminescence, 2 h
Outline: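 Translocation of GR-ED fusion to nuclear EA restores b-gal, read by luminescence after 1 h room-temperature detection. Engineered CHO-K1 biosensor cells, 1,000/well, exposed 2 h at 37 C to titrations up to 46 uM final.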

[29] = target: Mitogen-activated protein kinase 10 (Mus musculus) (UniProt Q61831); assay: JNK3 AlphaScreen Assay (AID 530; active = well fitted curve in either direction with a large enough effect, not every such curve was filed as active;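 also: kinase came from lysate of stimulated human HepG2 cells; signal reports phosphorylation of biotinylated GST-cJun 1-79 at Ser73 with 10 µM ATP; series mostly up to about 57 µM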)
Outline: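 Room-temperature AlphaScreen kinase assay; pre-activated HepG2 lysate as JNK3 source, biotin-GST-cJun(1-79) substrate, 10 uM ATP, compound 15 min preincubation.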

[30] = target: 3',5'-cyclic-AMP phosphodiesterase 4B (Homo sapiens) (UniProt Q07343); assay: qHTS Assay for Inhibitors of PDE-IV (AID 607; active = well fitted activation curve with a large enough effect in the main read-out, with a control signal flat, not every such curve was filed as active)
Outline: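 Live HEK293 cells with a modified cyclic nucleotide-gated (CNG) channel report intracellular cAMP via membrane-potential dye fluorescence (ex 535/em 590 nm). Endogenous PDE-IV was targeted. Compounds were tested at up to 22.9 uM final; RO 20-1724 100 uM served as control.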

[31] = target: Rap guanine nucleotide exchange factor 4 (Homo sapiens) (UniProt Q8WZA2); assay: Confirmatory qHTS for agonist of cAMP-regulated guanine nucleotide exchange factor 4 (EPAC2) (AID 1645884);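 also: nucleotide exchange releases bodipy-GDP from Rap1 and this lowers its fluorescence; nearly all actives have a fitted effect of over 65% in size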

Sequence of Rap guanine nucleotide exchange factor 4 (Homo sapiens) (Q8WZA2 whole entry, looked up): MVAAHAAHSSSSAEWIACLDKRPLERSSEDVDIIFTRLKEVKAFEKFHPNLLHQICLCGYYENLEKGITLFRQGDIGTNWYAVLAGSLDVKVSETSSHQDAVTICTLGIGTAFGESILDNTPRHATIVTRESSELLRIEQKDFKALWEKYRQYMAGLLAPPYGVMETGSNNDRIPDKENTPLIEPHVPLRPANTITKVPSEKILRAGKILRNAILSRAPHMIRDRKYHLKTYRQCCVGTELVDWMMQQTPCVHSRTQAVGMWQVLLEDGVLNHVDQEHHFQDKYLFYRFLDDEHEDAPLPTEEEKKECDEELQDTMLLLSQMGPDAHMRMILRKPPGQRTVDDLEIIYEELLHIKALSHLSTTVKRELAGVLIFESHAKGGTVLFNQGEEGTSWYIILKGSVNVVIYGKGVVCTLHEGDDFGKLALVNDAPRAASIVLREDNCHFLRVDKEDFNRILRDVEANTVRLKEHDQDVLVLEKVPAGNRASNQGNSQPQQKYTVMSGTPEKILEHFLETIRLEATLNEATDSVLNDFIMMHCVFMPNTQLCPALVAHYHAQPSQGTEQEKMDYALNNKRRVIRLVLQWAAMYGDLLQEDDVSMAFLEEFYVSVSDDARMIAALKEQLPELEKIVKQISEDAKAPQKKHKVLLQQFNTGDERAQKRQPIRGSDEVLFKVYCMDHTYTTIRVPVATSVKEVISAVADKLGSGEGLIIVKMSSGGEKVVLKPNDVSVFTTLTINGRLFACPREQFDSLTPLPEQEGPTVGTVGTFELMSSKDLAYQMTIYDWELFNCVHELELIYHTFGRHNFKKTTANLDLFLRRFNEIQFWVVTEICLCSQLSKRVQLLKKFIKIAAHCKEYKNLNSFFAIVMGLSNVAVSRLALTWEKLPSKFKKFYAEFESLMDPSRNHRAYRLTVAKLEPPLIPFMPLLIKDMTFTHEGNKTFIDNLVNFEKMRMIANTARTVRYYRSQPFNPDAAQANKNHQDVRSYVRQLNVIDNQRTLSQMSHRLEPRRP
Sequence of Rap guanine nucleotide exchange factor 3 (Homo sapiens) (O95398 whole entry, looked up): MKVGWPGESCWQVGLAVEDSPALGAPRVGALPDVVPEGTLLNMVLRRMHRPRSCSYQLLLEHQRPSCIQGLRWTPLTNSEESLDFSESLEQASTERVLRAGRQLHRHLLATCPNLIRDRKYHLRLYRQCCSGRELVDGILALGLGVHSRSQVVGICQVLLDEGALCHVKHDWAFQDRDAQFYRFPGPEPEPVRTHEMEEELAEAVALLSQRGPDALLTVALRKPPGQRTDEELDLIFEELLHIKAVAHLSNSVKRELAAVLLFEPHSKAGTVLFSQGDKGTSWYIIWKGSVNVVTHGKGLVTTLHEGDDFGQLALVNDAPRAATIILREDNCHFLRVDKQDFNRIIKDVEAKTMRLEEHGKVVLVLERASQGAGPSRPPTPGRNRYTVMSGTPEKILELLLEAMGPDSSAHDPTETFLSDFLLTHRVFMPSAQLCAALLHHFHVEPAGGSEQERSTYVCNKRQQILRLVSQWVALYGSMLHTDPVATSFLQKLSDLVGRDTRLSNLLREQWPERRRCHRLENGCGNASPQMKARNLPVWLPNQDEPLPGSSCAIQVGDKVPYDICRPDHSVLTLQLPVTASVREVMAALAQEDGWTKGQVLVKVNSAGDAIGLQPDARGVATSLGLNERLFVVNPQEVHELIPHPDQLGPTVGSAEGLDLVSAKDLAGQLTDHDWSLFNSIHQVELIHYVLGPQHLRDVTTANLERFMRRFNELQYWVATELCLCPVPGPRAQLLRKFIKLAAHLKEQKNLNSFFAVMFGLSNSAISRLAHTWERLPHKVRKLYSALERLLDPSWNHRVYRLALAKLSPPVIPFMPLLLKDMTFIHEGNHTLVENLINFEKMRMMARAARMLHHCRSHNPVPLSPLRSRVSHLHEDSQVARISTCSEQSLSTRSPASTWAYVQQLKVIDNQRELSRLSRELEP
Sequence of Glucocorticoid receptor (Homo sapiens) (P04150 whole entry, looked up, the tested form may be a part): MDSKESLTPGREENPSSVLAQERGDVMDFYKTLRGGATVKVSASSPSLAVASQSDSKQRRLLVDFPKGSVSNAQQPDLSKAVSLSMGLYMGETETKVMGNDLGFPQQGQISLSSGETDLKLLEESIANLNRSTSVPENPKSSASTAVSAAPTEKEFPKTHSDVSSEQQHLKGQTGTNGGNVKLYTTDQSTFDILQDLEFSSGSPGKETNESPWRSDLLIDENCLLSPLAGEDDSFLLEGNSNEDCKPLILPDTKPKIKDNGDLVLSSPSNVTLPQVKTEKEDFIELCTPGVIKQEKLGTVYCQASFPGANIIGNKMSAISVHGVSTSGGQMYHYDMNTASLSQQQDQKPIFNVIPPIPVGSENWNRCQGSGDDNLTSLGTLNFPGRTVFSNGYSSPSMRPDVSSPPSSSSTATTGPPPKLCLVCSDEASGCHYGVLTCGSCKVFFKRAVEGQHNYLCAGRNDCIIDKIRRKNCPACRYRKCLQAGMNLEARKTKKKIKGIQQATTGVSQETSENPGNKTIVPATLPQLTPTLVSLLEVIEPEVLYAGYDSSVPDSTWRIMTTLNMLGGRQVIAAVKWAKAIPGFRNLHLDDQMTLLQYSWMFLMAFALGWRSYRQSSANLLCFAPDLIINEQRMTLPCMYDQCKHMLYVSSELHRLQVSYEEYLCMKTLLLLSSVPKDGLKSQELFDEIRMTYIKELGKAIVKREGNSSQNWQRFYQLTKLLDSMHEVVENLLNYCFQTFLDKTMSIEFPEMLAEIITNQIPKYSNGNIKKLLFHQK
Sequence of ATP-dependent DNA helicase Q1 (Homo sapiens) (P46063 whole entry, looked up): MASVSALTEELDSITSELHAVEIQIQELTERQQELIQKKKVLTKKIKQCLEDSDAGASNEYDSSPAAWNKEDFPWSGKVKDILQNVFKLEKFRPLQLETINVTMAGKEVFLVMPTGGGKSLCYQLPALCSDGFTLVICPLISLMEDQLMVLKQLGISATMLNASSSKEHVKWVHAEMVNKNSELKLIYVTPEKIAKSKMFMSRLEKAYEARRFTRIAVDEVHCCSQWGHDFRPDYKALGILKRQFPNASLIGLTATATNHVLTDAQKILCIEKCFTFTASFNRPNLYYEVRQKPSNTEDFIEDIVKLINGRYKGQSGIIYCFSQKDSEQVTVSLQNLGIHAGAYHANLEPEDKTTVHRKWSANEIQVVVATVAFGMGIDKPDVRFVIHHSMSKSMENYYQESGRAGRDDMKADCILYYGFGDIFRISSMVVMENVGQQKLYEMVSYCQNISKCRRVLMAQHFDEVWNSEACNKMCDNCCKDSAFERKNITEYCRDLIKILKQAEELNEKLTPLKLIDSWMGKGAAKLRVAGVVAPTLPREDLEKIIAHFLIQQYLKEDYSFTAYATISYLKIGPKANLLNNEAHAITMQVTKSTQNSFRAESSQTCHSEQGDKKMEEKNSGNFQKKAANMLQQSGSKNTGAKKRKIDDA
Sequence of Thyrotropin-releasing hormone receptor (Homo sapiens) (P34981 whole entry, looked up): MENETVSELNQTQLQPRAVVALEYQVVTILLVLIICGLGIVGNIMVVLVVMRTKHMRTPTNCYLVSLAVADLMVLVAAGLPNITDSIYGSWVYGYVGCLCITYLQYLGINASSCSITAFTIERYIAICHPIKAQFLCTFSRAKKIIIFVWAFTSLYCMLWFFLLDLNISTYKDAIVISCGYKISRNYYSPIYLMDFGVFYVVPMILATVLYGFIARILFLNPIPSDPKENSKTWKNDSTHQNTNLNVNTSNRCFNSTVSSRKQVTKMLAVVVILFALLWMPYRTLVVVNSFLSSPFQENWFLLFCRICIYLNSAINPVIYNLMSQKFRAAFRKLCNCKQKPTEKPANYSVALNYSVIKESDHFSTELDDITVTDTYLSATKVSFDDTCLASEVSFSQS
Sequence of 3',5'-cyclic-AMP phosphodiesterase 4B (Homo sapiens) (Q07343 whole entry, looked up): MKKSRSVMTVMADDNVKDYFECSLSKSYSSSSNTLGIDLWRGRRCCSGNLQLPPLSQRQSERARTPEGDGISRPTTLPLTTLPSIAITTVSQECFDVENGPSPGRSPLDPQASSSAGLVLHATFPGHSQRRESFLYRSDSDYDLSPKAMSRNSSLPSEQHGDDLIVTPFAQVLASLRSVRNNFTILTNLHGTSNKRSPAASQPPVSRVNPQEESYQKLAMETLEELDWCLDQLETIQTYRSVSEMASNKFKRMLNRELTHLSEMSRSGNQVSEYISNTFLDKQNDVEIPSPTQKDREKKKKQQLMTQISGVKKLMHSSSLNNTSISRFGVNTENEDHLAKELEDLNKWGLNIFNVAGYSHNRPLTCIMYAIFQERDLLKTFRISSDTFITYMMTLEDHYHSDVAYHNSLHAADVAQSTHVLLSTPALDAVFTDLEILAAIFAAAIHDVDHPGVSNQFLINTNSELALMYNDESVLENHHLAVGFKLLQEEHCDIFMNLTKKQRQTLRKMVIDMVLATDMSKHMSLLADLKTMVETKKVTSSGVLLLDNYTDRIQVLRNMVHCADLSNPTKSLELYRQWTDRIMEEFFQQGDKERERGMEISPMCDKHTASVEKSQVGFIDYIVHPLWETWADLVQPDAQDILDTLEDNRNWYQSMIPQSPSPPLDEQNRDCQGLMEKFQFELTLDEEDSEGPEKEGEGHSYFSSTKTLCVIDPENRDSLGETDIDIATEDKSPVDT
Sequence of Galactokinase (Homo sapiens) (P51570 whole entry, looked up): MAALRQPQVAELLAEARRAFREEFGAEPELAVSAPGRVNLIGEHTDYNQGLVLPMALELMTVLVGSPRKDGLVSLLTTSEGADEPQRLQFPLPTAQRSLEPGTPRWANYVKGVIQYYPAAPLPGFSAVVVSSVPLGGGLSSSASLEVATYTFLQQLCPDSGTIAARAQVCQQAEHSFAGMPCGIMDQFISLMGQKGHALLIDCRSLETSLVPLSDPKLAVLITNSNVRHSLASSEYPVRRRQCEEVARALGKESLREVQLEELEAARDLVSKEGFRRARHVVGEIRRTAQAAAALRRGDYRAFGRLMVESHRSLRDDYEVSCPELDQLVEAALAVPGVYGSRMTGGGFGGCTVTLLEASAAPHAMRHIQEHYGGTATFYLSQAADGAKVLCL

O=C(c1cc(-c2ccc(Cl)cc2)n(-c2ccc(Cl)cc2Cl)n1)N1CCOCC1
Potency [1]: inactive | Potency [2]: inactive | outcome [3]: inactive | Potency [4]: inactive

C/C=C(/C)C(=O)O[C@H]1C(C)=C2C([C@@H]1OC(=O)CCCCCCC)[C@@](C)(OC(C)=O)C[C@@H](OC(=O)CCC)[C@@]1(O)[C@H]2OC(=O)[C@@]1(C)O (some centres not stated)
Potency [5]: inactive | Potency [6]: 4.47 µM (active) | Potency [7]: 3.16 µM (active) | Potency [8]: 4.47 µM (active) | Potency [9]: 10 µM (active) | Potency [10]: 8.91 µM (active) | Potency [11]: 3.55 µM (active) | Potency [12]: 10 µM (active) | outcome [13]: inactive | Potency [14]: 3.16 µM (active) | Potency [15]: 6.31 µM (active) | Potency [16]: 4.15 µM (active) | Potency [17]: 2.94 µM (active) | Potency [18]: inactive | activation [19]: 37.9% (active) | outcome [20]: inactive | outcome [21]: inactive

CN1CCN2c3ccc(N)cc3CC3(C(=O)NC(=O)NC3=O)C2C1 (configuration not stated)
Potency [22]: 14.1 µM (active) | Potency [1]: inactive | Potency [2]: inactive | outcome [3]: inactive | Potency [4]: inactive

O=C1NC(=S)NC(=O)C1=Cc1cccc2cc3ccccc3cc12
Potency [23]: > 11.4 µM | outcome [24]: inactive | Potency [25]: 0.398 µM (active) | outcome [26]: inactive | Potency [27]: > 46 µM | Potency [28]: > 9.22 µM | activity change, negative = inhibition [29]: -7.37% [at 11.4 µM] | Potency [30]: inactive | Potency [1]: inactive | Potency [31]: inactive | outcome [3]: inactive
